NRP1-CendR mod: alters CendR peptide binding to human NRP-1; AID 602438; 0.85% of 360,000 active; FAM-RPARPAR peptide binding to NRP-1, fluorescence polarization; inhibition, % at 25 µM;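 active means inhibition or corrected inhibition above about 18%, plus a signal ratio from 0.5 to 1.5, limit read from the data, passing the limit was not always enough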
A3A deaminase: blocks human APOBEC3A ssDNA deamination; P31941; recombinant A3A, FAM/TAMRA ssDNA deamination fluorescence; inhibition, % at 20 µM; 0.41% of 330,000 active;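 active means at least 40% inhibition at 20 µM here, with at most 30% in a related deaminase screen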;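 further: plate controls were A3A with DMSO for no effect and wells lacking A3A enzyme for full effect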
Target sequence (P31941 whole entry, looked up): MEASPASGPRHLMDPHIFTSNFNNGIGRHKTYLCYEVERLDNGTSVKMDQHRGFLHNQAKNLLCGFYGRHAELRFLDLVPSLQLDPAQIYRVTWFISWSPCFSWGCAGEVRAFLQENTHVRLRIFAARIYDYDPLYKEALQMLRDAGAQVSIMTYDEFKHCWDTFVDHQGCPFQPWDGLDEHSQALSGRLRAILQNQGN
Yeast superoxide: lowers age-related superoxide in aged yeast cells; S. cerevisiae aged cells, superoxide DHE fluorescence; active compounds read low; superoxide response (% of plate mean), % at 10 µM; 0.18% of 330,000 active; AID 2690;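 active means superoxide response under a set limit, about three screen SD below normal, cut at about 65% in these data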;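 further: yeast aged for seven days with compound at 30 °C before DHE staining; 100% = average MFI of all compound-treated wells on the plate with controls excluded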
PfM18AAP inh-1: PfM18AAP enzyme inhibition. recombinant PfM18AAP, H-Glu-NHMec fluorogenic cleavage. 1.2% of 290,000 active. AID 1822. inhibition, % at 7.35 µM;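 active means inhibition above the campaign mean inhibition over all tested compounds plus 3 SD, cut at about 28% in these data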;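 further: 0% = plate median of test compound wells and 100% = 2 mM ZnCl2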
ALR inh: inhibitors of human sulfhydryl oxidase ALR; P55789; purified ALR, DTT oxidation, H2O2 HRP-luminol luminescence; inhibition, % (test concentration not listed); 3.8% of 290,000 active; AID 485317;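 active means mean replicate inhibition above about 79%, with every replicate also reaching it, limit read from the data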
APOBEC3G inh: blocks human APOBEC3G single-stranded DNA deamination | Q9HC16 | AID 493012 | recombinant A3G, ssDNA deamination FAM/TAMRA fluorescence | inhibition, % at 20 µM | 0.28% of 330,000 active;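 active means inhibition of at least 40% at 20 µM, with no more than 30% in the related APOBEC3A deaminase screen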;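 further: plate controls were DMSO wells with A3G for no effect and wells lacking A3G enzyme for full effect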
Target sequence (Q9HC16 whole entry, looked up): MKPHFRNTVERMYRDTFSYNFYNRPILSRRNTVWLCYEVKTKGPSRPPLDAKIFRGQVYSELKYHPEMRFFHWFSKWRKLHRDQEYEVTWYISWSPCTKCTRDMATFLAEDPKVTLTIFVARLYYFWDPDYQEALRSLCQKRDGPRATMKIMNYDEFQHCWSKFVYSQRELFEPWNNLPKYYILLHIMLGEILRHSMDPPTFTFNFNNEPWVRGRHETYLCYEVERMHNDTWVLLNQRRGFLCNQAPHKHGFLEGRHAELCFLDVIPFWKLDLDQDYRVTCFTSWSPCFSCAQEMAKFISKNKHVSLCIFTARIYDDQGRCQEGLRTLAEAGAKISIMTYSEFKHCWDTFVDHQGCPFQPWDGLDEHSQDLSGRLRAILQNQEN
PfM18AAP inh-2: confirmation of Plasmodium falciparum M18 aspartyl aminopeptidase inhibitors | recombinant PfM18AAP, H-Glu-NHMec fluorogenic cleavage | inhibition, % at 7.35 µM | 28% of 2,400 active | shares compounds with PfM18AAP inh-1;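 active means mean inhibition over replicate wells above the hit cutoff set for the earlier primary screen, cut at about 29% in these data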;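 further: 0% = median of test compound wells and 100% = 2 mM ZnCl2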
CTSL1 confirm: Cathepsin L (human) inhibition, confirmation. 2,400 tested, under 10 active. shares compounds with PfM18AAP inh-1. inhibition, % at 5.96 µM. purified cathepsin L1, Z-Leu-Arg-MCA fluorescence;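 active means average inhibition across replicates above the hit cutoff set in the earlier primary screen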;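 further: 0% = median of test compound wells and 100% = Z-Phe-Ala-diazomethylketone 1 µM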
* marks the source's active call; other numbers are inactive results; x = no result given. A selection: hits, their analogues and other compounds. The true share with any hit is near 5.2%.

SMILES	NRP1-CendR mod	A3A deaminase	Yeast superoxide	PfM18AAP inh-1	ALR inh	APOBEC3G inh	PfM18AAP inh-2	CTSL1 confirm
O=C1CCC(=O)N1c1ccc(S(=O)(=O)Nc2cccc([N+](=O)[O-])c2)cc1	0	3	99	-4	-3	4	x	x
COc1cccc2cc(C(=O)N(Cc3ccccc3)CC3CCCO3)c(=O)oc12 (stereo not given)	15	2	97	35*	-24	-1	-29	-1
Cc1ccc2c(N)[nH]nc2n1	8	14	100	-3	57	5	x	x
C=CCc1ccccc1OCC(=O)N/N=C/c1ccc(OC(C)=O)cc1OC(C)=O	3	-1	96	6	34	-5	x	x
COc1ccc(NC(=O)CSCC(=O)Nc2ccccc2N2CCCCC2)cc1	7	1	88	x	x	-3	x	x
CCc1ccc(NC(=S)Nn2cnnc2)cc1	4	-4	109	76*	6	3	64*	1
Cc1c2c(nc3nc4ccccc4n13)CC(C)(C)CC2=O	11	-3	100	4	-10	-5	x	x
Fc1ccccc1/C=N/Nc1ncnc2nc[nH]c12	-2	-2	108	33*	56	-4	-28	3
O=C(NNc1ccc([N+](=O)[O-])cc1)c1ccccc1F	3	x	x	39*	x	x	16	9
CC(C)c1ccc(OCC(=O)N2CCc3ccccc3C2)cc1	-7	-2	101	-14	-4	-5	x	x
O=C(NNc1ccc([N+](=O)[O-])cc1)Nc1ccccc1	0	-3	96	55*	x	-6	32*	1
CC(=O)NNC(=O)CN1C(=O)/C(=C/c2ccccc2)SC1=S	11	-11	100	34*	x	-3	-29	4
CN=c1scc(-c2ccco2)n1/N=C/c1ccc(O)c(O)c1	-19	0	x	59*	x	-3	51*	2
C=CCSC1=N/C(=C\c2cc(OCC)c(OC(C)=O)c([N+](=O)[O-])c2)C(=O)S1	-3	8	117	38*	98*	1	-44	2
CN(C)c1cccc(C(=O)NNC(=O)NC2CCCCC2)c1	-6	-3	101	1	13	-7	x	x
Cc1cc(C)c(S(=O)(=O)Nc2ncn[nH]2)cc1C	8	2	89	42*	18	-7	11	-2
CC(C)CC1CC(C)(c2csc(NNC(=O)c3ccccc3)n2)OC1=O (stereo not given)	-17	-3	99	33*	51	-8	-10	-1
CCC(C)(C)NC(=O)C(c1cccs1)N(C(=O)c1ccn[nH]1)c1cccc(OC)c1 (stereo not given)	5	-1	106	3	-3	-5	x	x
O=C(CNc1ccc(Oc2ccccc2)cc1)N1CCOCC1	1	17	89	42*	-9	12	-37	-3
COCc1c(Br)c(C)[nH]c(=O)c1C#N	-9	1	115	-12	-5	3	x	x
O=C(CNC(=O)c1ccccn1)N=Nc1c(O)[nH]c2ccccc12	5	1	96	51*	x	-7	28	0
CC(=O)N(c1cccc(C)c1)C1SC(=O)N(c2ccccc2)C1=O (stereo not given)	-8	-2	94	-11	34	-2	x	x
CCOC(=O)c1c(N)sc2c1C1CCN2CC1	-3	-3	92	50*	98*	-5	10	3
O=C(CC1CCCC1)Nc1ccc2c(c1)CCC2	-7	-1	102	46*	-4	-7	-30	-5
Clc1cc(Cl)cc(Nc2ncn[nH]2)c1	-13	-3	98	45*	x	-7	36*	-4
SMILES	NRP1-CendR mod	A3A deaminase	Yeast superoxide	PfM18AAP inh-1	ALR inh	APOBEC3G inh	PfM18AAP inh-2	CTSL1 confirm
O=C(CN1C(=O)/C(=C/c2ccccc2)SC1=S)Nc1cccnc1	11	0	89	25	-5	-3	x	x
C/C(Cn1nc([N+](=O)[O-])cc1C)=N\NC(=O)c1ccc(O)cc1O	-11	-8	100	41*	5	-4	4	6
COc1cccc(C(=O)Nc2ccc(NC(C)=O)cc2)c1	-7	4	105	1	-8	1	x	x
Cc1ccc(NC(=O)CSc2ncn[nH]2)cc1	-7	0	100	32*	-3	-1	11	0
CC(C)(C)NC(=O)C(c1ccccc1)N(Cc1ccco1)C(=O)c1csnn1 (stereo not given)	0	1	102	-1	22	-1	x	x
COc1c(O)c(O)c2oc(-c3ccccc3)cc(=O)c2c1OC	-10	-1	83	33*	51	-2	12	3
COC(=O)c1c(NC(=O)c2ccco2)sc2c1CCN(C(C)=O)C2	-2	0	97	-4	5	-3	x	x
O=C(Nc1cccc(Cl)c1)Nn1cnnc1	4	-1	100	67*	8	-6	58*	-4
O=C(NN1C(=O)/C(=C\c2ccc(O)c([N+](=O)[O-])c2)SC1=S)c1ccccc1Cl	-192	-5	118	1	13	-1	x	x
Nc1cc(=O)[nH]c(SCCSc2ccc(F)cc2)n1	6	-3	89	-2	-5	-6	x	x
O=C(CSc1ncn[nH]1)Nc1ccc(Cl)c(S(=O)(=O)N2CCOCC2)c1	1	-1	109	57*	-2	13	52*	0
COc1cc(-c2nnc3sc(Cc4ccc(Cl)cc4)nn23)cc(OC)c1OC	-20	0	99	x	x	11	x	x
CCc1nnc(NC(=O)c2cccc(OC)c2)s1	-2	-2	103	-1	-2	-1	x	x
CCc1nnc(NC(=O)CSc2nnc(COc3cccc(C)c3)o2)s1	-9	2	100	47*	15	0	-40	-5
COc1cc(NC(=O)CSCc2cnn(-c3ccccc3)c2-n2cccc2)cc(OC)c1	1	-4	118	-11	x	-6	x	x
O=C(N/N=C/c1sc(=O)[nH]c1-[n+]1ccc2ccccc2c1)c1ccccc1[O-]	-8	-5	98	32*	x	-2	-20	3
Cc1ccnc(NC2CCCCC2)c1	-11	1	80	-3	-7	-5	x	x

Bioassay records from PubChem BioAssay.
